# Inconclusive results are not listed. Entries that show only a call come without a potency. The source made the active and inactive calls. The call rests on the fitted dose curve; in most records, active means well fitted curve in the direction sought with a large enough effect; inconclusive means small, poorly fitted or top-dose-only effect, or another doubt; inactive means no such curve, though single readings can be large; an effect the other way counts as inactive or inconclusive.
# Assays:
# [1] = target: Arylsulfatase A (Homo sapiens) (UniProt P15289); assay: qHTS screen for enhancers of Arylsulfatase A (ASA1): LOPAC Validation Assay (AID 720538)
# Sequence of Arylsulfatase A (Homo sapiens) (P15289 whole entry, looked up): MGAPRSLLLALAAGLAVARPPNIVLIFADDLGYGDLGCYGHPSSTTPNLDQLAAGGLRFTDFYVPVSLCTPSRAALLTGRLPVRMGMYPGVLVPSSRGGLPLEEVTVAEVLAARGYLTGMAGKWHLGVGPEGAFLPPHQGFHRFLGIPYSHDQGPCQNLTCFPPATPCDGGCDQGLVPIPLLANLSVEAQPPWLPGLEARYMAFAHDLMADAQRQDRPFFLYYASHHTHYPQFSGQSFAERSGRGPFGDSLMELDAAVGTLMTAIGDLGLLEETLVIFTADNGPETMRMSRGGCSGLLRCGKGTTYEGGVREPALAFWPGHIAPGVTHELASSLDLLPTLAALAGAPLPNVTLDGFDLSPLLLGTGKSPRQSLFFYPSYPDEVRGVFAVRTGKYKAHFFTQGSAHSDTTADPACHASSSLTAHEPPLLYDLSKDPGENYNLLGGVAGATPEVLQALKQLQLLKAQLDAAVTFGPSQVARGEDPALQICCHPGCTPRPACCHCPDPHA
# Procedure, shortened: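 SV40-transformed fibroblasts from an MLD patient (ASA-I179S) were treated with compound for 48 h at 37 C. They were then lysed with 0.5 mM pNCS substrate (final) for 14 h at room temperature and stopped with NaOH; signal read by fluorescence (Ex 525/Em 598 nm), with increase denoting enhanced activity.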
# [2] = qHTS for Activators of Parkin Expression: LOPAC Validation Assay (NLuc Reporter) (AID 720572; further: potency means the concentration at half of the fitted maximal effect)
# Procedure, shortened: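 Neuronal cells with a Parkin promoter-driven FLuc/NLuc coincidence reporter were treated 24 h at 37 C in 7-point dose response (LOPAC). NLuc luminescence read after FLuc; signals normalized to DMSO and positive control (100%).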
# [3] = qHTS for compounds that reverse cellular toxicity of Amyloid beta (A-beta) peptide in yeast: LOPAC Validation Assay (AID 720559); conditions: Potency: rescue of growth toxicity; further: potency means the concentration at half of the fitted maximal effect
# Procedure, shortened: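 Yeast expressing toxic A-beta grown with pinned compounds at 30 C for 48 hr. Growth measured as absorbance at 600 nm; data normalized to DMSO and to an equimolar FeCl3/clioquinol mixture as positive control.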
Compound,Potency [1],Potency [2],Potency [3]
NCCSSCCN,inactive,inactive,–
O=C1NC(=O)/C(=C/c2ccc3nccnc3c2)S1,inactive,inactive,inactive
Clc1ccc(N2CCN(Cc3c[nH]c4ncccc34)CC2)cc1,inactive,inactive,inactive
Cn1cc(C2=C(c3ccc(Cl)cc3Cl)C(=O)NC2=O)c2ccccc21,inactive,inactive,–
CCCCC/C=C\CC(O)/C=C/c1cccc(CC(O)CCCCO)n1 (stereo unspecified),inactive,inactive,inactive
COc1cc(C(O)CO)ccc1OS(=O)(=O)O (stereo unspecified),–,inactive,inactive
NC(N)=NC(=O)c1nc(Cl)c(N2CCCCCC2)nc1N,–,–,inactive
CN=c1nc(-c2ccccc2)n(-c2ccccc2)s1,–,–,inactive
CCC1C(=O)OCC1Cc1cncn1C (stereo unspecified),inactive,inactive,–
Oc1cc2c(cc1O)CN(C(=S)NCCc1ccc(Cl)cc1)CCC2,–,–,inactive
Oc1ccc(C2CNCc3sccc32)cc1O (stereo unspecified),–,inactive,inactive
O=P(O)(O)C(Cl)(Cl)P(=O)(O)O,inactive,inactive,–
N.N.N.N.N.N.N.N.N.N.N.N.N.N.O.O.[Ru+4].[Ru+5].[Ru+5],–,–,inactive
COc1cc(SC)ccc1C(=O)N1CCC(Cc2ccccc2)CC1,inactive,inactive,–
CCCCCCCCCCCCCCCCCC(=O)NCC(COP(=O)([O-])OCC[N+](C)(C)C)OCC (stereo unspecified),inactive,inactive,–
CCNC(=O)[C@H]1O[C@@H](n2cnc3c(N)nc(NCCc4ccc(CCC(=O)O)cc4)nc32)[C@H](O)[C@@H]1O,inactive,inactive,–
c1ccc(-c2ccccn2)nc1,–,–,inactive
Cc1ccc(S(=O)(=O)/C=C/C#N)cc1,inactive,inactive,–
O=C1C(SCCO)=C(SCCO)C(=O)c2ccccc21,inactive,inactive,–
CCCC1(C)C(C#N)(C#N)C1(C#N)C#N,inactive,inactive,–
O=C(O)c1cc(=O)c2c(Cl)cc(Cl)cc2[nH]1,–,inactive,inactive
NC(=S)c1ccc[n+]([C@@H]2O[C@@H](COP(=O)([O-])OP(=O)(O)OC[C@H]3O[C@@H](n4cnc5c(N)ncnc54)[C@H](OP(=O)(O)O)[C@@H]3O)C(O)C2O)c1 (stereo partly specified),–,inactive,inactive
COC1=C(OC)C(=O)c2ccccc2C1=O,–,inactive,inactive
NC[C@H]1O[C@@H](n2cnc3c(N)ncnc32)[C@H](O)[C@@H]1O,–,inactive,inactive
O=C(O)CNC(=O)C(CS)Cc1ccccc1 (stereo unspecified),–,inactive,inactive
Nc1ncnc2c1ncn2[C@@H]1O[C@H](COP(=O)(O)OP(=O)(O)OP(=O)(O)OP(=O)(O)OC[C@@H]2O[C@H](n3cnc4c(N)ncnc43)[C@@H](O)[C@H]2O)[C@@H](O)[C@H]1O,–,inactive,8.2 µM (active)
CC(C)CC(NP(=O)(O)O[C@@H]1O[C@@H](C)[C@H](O)[C@@H](O)[C@H]1O)C(=O)NC(Cc1c[nH]c2ccccc12)C(=O)O (stereo partly specified),–,inactive,inactive
N#C/C(=C\c1ccc(-c2cc(Cl)ccc2Cl)o1)C(=O)Nc1cccc2ncccc12,–,inactive,–

Compound,Potency [1],Potency [2],Potency [3]
NO,–,inactive,inactive
N.N.O=C(O)C1(C(=O)O)CCC1.[Pt],–,inactive,inactive
COc1cc(OC)c(/C=C2/C(=O)Nc3ccccc32)c(OC)c1,–,inactive,inactive
CCCCN1CCC(n2c(=O)[nH]c3ccccc32)CC1,–,inactive,inactive
NC(=O)C(=O)O,–,inactive,inactive
Fc1cccc(/C=N/N=C/c2cccc(F)c2)c1,–,inactive,inactive
OCC1O[C@H]([S-])[C@H](O)[C@@H](O)[C@@H]1O.[Au+] (stereo partly specified),–,16.4 µM (active),inactive
Nc1ncnc2c1ncn2[C@@H]1O[C@H](COP(=O)(O)CP(=O)(O)OP(=O)(O)O)[C@@H](O)[C@H]1O,–,inactive,inactive
C[N+]1(C)C2CC(OC(=O)[C@H](CO)c3ccccc3)CC1C1OC12 (stereo partly specified),–,inactive,inactive
CCCCC#Cc1nc(NC)c2ncn([C@@H]3O[C@H](CO)[C@@H](O)[C@H]3O)c2n1,–,inactive,inactive
CN(C)CCCO[C@@H]1[C@H]2OC(C)(C)O[C@H]2O[C@@H]1[C@H](O)CO,–,inactive,inactive
CC1OC1P(=O)(O)O (stereo unspecified),–,inactive,inactive
N#C/C(=C\c1ccc(O)c(O)c1)C(=O)c1ccc(O)c(O)c1,–,inactive,inactive
NCC1OC(O[C@H]2[C@H](O)[C@@H](OC3C(O)C(N)CC(N)C3OC3OC(CO)C(O)C(O)C3N)O[C@@H]2CO)C(N)C(O)C1O (stereo partly specified),–,inactive,–
O=C(O)CC1CC(c2ccccc2)=NO1 (stereo unspecified),–,inactive,inactive
C=CC(C)=C[C@@]1(C)SC(=O)C(C)=C1O,–,inactive,–
CC(C)(C=O)Cc1cc(C(C)(C)C)c(O)c(C(C)(C)C)c1,–,inactive,inactive
N#C/C(=C\c1ccc(O)c(O)c1)C(=O)NCc1ccccc1,–,inactive,–
Cc1ccc(C(=O)O[C@H](C(=O)O)[C@@H](OC(=O)c2ccc(C)cc2)C(=O)O)cc1 (tested in a mixture with another compound),–,inactive,inactive
CNC(=O)[C@H]1O[C@@H](n2cnc3c(NCc4cccc(I)c4)ncnc32)[C@H](O)[C@@H]1O,–,inactive,inactive
CNc1ncnc2c1ncn2[C@@H]1O[C@H](CO)[C@@H](O)[C@H]1O,–,inactive,–
CCCn1c(=O)c2[nH]c(-c3ccc(OCC(=O)NCCN)cc3)nc2n(CCC)c1=O,–,inactive,–
CC1CN(S(=O)(=O)c2cccc3cnccc23)CCN1 (stereo unspecified),–,inactive,inactive
CNCC[C@H](Oc1ccc(C(F)(F)F)cc1)c1ccccc1,–,inactive,inactive
O=C(/C=C/c1ccc(O)cc1)c1ccc(O)cc1O,–,inactive,inactive
COC(=O)c1c(C)[nH]c(C)c1C(=O)c1ccccc1Cc1ccccc1,–,inactive,inactive
CN1[C@@H](CC(=O)c2ccccc2)CCC[C@H]1C[C@H](O)c1ccccc1,–,inactive,–

# Reference: PubChem BioAssay (NCATS)
